Results published in PMC5540273 (PLoS ONE, 2017).

tested on: RPS6KA5(Kin.Dom.2-C-terminal); details: concentration: 1 μM, replicates: in singlicate; n = 1
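Further: KINOMEscan kinase panel screen.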

Which “%Inh” value does the source give for `COc1cc(Nc2nccc(N3CCC(NC(=O)Nc4cccc(C(C)=O)c4)C3)n2)cc(OC)c1OC` (stereo not shown) [GSK1379753] here?
Its value is 6%.

Which “%Inh” value does the source give for `CCn1c(-c2nonc2N)nc2c(C#CC(C)(C)O)ncc(OCCCCN)c21.O=C(O)C(F)(F)F.O=C(O)C(F)(F)F` [GSK507274] here?
Its value is 74%.

For `COc1cc(Nc2nccc(-c3c(-c4cccc(NC(=O)c5c(F)cccc5F)c4)nn4ncccc34)n2)cc(OC)c1OC` [GSK327238], which “%Inh” value is on record?
The value was 3%.

`O=C(Nc1n[nH]c2nc(-c3ccc(O)cc3)ccc12)C1CC1` [SB-710363] was tested. Which “%Inh” value did it give?
Its value is 53%.

How did the “%Inh” value turn out when `O=c1[nH]cc(-c2ccc(N3CCOCC3)cc2)c2sc(-c3cn[nH]c3)cc12` [GSK2276055] was run?
Its value is 28%.

Which “%Inh” value does the source give for `O=C(Nc1cccc(-c2nn3ccccc3c2-c2ccnc(Nc3cccc(F)c3)n2)c1)c1c(F)ccc(F)c1Cl` [GSK357952] here?
The value was 20%.

How did the “%Inh” value turn out when `CC(C)c1nc(-c2cccc(NS(=O)(=O)c3c(F)cccc3F)c2F)c(-c2ccnc(Nc3ccc(N4CCOCC4)nc3)n2)s1` [GSK2008607] was run?
Its value is 0%.

With `CC(=O)N1CCN(c2ccc(Nc3nccc(-c4sc(C(C)C)nc4-c4cccc(NS(=O)(=O)c5cccc(Cl)c5)c4)n3)cn2)CC1` [GSK1660437] as the compound, how does the “%Inh” value read?
The value was 0%.

Which “%Inh” value does the source give for `O=C(Nc1cccc(-c2nn3ncccc3c2-c2ccnc(Nc3ccccc3)n2)c1)c1c(F)cccc1F` [GSK198271] here?
Its value is 0%.

With `Cl.c1ccc(-c2ccc3c(Nc4ccc5[nH]ncc5c4)ccnc3c2)nc1` [GW440137] as the compound, how does the “%Inh” value read?
Its value is 34%.

`Cn1cc(-c2[nH]c3cc(NC(=O)[C@H](N)C4CCCCC4)cc4c3c2C=NNC4=O)cn1` was tested. Which “%Inh” value did it give?
The value was 59%.

How did the “%Inh” value turn out when `CNC(=O)c1ccccc1Nc1nc(Nc2ccc(N3CCOCC3)cc2)ncc1Cl.Cl` [GSK1576028] was run?
Its value is 44%.

With `c1ccc(-c2cnc3nccnn23)cc1` [AH20685] as the compound, how does the “%Inh” value read?
The value was 0%.

With `CN(C)S(=O)(=O)c1cc(-c2ccc3nccc(-c4cccc(S(N)(=O)=O)c4)c3c2)cnc1N` [GSK1669921] as the compound, how does the “%Inh” value read?
The value was 0%.

For `COc1cccc(NC(=O)NC2CCN(c3ccnc(Nc4cc(OC)c(OC)c(OC)c4)n3)C2)c1` (stereo not shown) [GSK1379763], which “%Inh” value is on record?
Its value is 35%.

For `C[C@@H](Oc1cc(-n2cnc3cc(-c4ccnc(NCCS(C)(=O)=O)c4)ccc32)sc1C(N)=O)c1ccccc1Cl` [GSK907232], which “%Inh” value is on record?
Its value is 0%.

Which “%Inh” value does the source give for `Fc1ccc(-c2ncn(C3CCNCC3)c2-c2ccnc(Oc3ccc(-c4ccccc4)cc3)n2)cc1` [SB-245391] here?
The value was 6%.

For `COc1cccc(C(=O)Nc2cccc(Oc3ccc4nc(NC(=O)C5CC5)cn4n3)c2)c1`, which “%Inh” value is on record?
Its value is 19%.

Which “%Inh” value does the source give for `Nc1ncc(-c2cccnc2)c2scc(-c3ccc4c(c3)CCN4C(=O)Cc3ccccc3)c12` [GSK683281] here?
Its value is 0%.

Which “%Inh” value does the source give for `Cc1occc1-c1ncc(OC[C@@H](N)Cc2c[nH]c3ccccc23)cc1-c1ccc2[nH]nc(C)c2c1.O=C(O)C(F)(F)F` [GSK682037] here?
The value was 0%.

How did the “%Inh” value turn out when `Nc1n[nH]c2cnc(-c3ccccc3)cc12` [SB-642124] was run?
The value was 44%.

With `Cc1ccc(S(=O)(=O)Nc2ccc(Nc3nccc(Nc4cccc5[nH]ncc45)n3)cc2)cc1` [GSK581271] as the compound, how does the “%Inh” value read?
Its value is 0%.

`c1ccc(-c2n[nH]cc2Nc2ccnc3ccccc23)nc1` [GW694077] was tested. Which “%Inh” value did it give?
Its value is 56%.

For `COc1ccc(Nc2nccc(NCCNC(=O)c3cc4ccccc4s3)n2)cc1` [GSK1379896], which “%Inh” value is on record?
Its value is 0%.

`Cc1ccc(F)c(C(=O)Nc2cccc(-c3nn4ccccc4c3-c3ccnc(Nc4cccc(F)c4)n3)c2)c1F` [GSK361061] was tested. Which “%Inh” value did it give?
The value was 0%.

For `CC(C)(C)c1ccc2nccc(Nc3cccc(O)c3)c2c1` [GW856795], which “%Inh” value is on record?
Its value is 0%.

How did the “%Inh” value turn out when `COc1cc(Nc2ncc3c(C)nc(-c4cc5ccccc5[nH]4)n3n2)cc(OC)c1OC` [GW869516] was run?
The value was 7%.

Which “%Inh” value does the source give for `COC(=O)Nc1nc2ccc(Oc3ccc(NC(=O)Nc4cc(C(F)(F)F)ccc4F)cc3)cc2n1C.Cl` [GW692089] here?
Its value is 0%.

For `CCCCc1nn2ncccc2c1-c1ccnc(Nc2ccc(N3CCN(C)CC3)cc2)n1` [GW684941], which “%Inh” value is on record?
Its value is 43%.

How did the “%Inh” value turn out when `O=C(O)C(F)(F)F.O=C(O)C(F)(F)F.O=c1[nH]ccc2nc(N[C@@H]3CCCNC3)nc(Nc3ccc(S(=O)(=O)N4CCOCC4)cc3)c12` [GSK2177277] was run?
The value was 74%.

How did the “%Inh” value turn out when `Cl.Cl.NCC(C(=O)Nc1cc(Br)c(-c2ccnc3[nH]ccc23)s1)c1ccccc1` (stereo not shown) [GSK1269851] was run?
Its value is 5%.

Which “%Inh” value does the source give for `COc1ccc(-c2coc3ccc(-c4nnc(SCc5ccc(OC)c(C(F)(F)F)c5)o4)cc23)cc1` here?
The value was 0%.

With `COc1cccc(-c2ccc3c(NC(=O)C4CC4)n[nH]c3n2)c1` [SB-710903] as the compound, how does the “%Inh” value read?
The value was 12%.

For `Oc1cc(Nc2ccnc3cc(I)ccc23)ccc1F` [GW552771], which “%Inh” value is on record?
Its value is 0%.

How did the “%Inh” value turn out when `COc1cc2c(cc1OCCN1CCNCC1)ncc1c3ccc(C#N)cc3[nH]c21` was run?
The value was 38%.

Which “%Inh” value does the source give for `CCS(=O)(=O)c1ccc(OC)c(Nc2nccc(-c3c(-c4cccc(NC(=O)c5c(F)cccc5F)c4)nn4ncccc34)n2)c1` [GSK326180] here?
The value was 0%.

`Cc1cccc(Nc2nc(N[C@H]3CCNC3)ncc2C(N)=O)c1.Cl` [GSK2197149] was tested. Which “%Inh” value did it give?
The value was 0%.
